A number with no mark means an inactive call. This is one part of the list. Activity calls are given as the source filed them.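 Rule for the calls, unless noted: active = inhibition above the hit cutoff computed for the primary STAT3 screen (cut at about 44% in these data); inactive = the rest.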

These results are taken from PubChem BioAssay.

Test [1] can be described thus: blockers of IL-6 STAT3 signaling – U3A cells, luciferase, luminescence, confirmation (AID 1265).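 Note: 0% = IL-6 plus DMSO and 100% = IL-6 plus nifuroxazide control.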 Particulars: IL-6 STAT3 luciferase reporter, at 5.7 µM, active compounds read high, cell line lacks STAT1. For orientation: In a reporter assay the amount or activity of a reporter protein is the signal.
Test [2] in a line: inhibition of TNF-alpha-driven NF-kB transcription – cell-based, HEK293T, luciferase, TNF-alpha stimulus, counter-screen for STAT3 inhibitor project, confirmation (AID 1308;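 active = inhibition above the mean of solvent-only control wells plus 3 SD, cutoff set per campaign, cut at about 13% in these data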;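 note: 0% = TNF-alpha with DMSO and 100% = TNF-alpha with MG high control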). Particulars: HEK293T NF-kB luciferase reporter, TNF-alpha induced; at 5.7 µM; active compounds read high. On the technique in general: The purpose of a counterscreen is to sort out artefacts and off-target activity.

The nature of test [3]: inhibition of STAT1-driven transcription – cell-based, NIH 3T3, luciferase luminescence, IFN-gamma, counter-screen for STAT3 inhibitor project, confirmation (AID 1317;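 active = inhibition above the mean plus 3 SD of solvent-only control wells, limit set per screening run, cut at about 16% in these data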;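 note: 0% = DMSO with IFN-gamma and 100% = nifuroxazide control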). Particulars: NIH 3T3 STAT1-luciferase reporter, IFN-gamma induced, at 5.7 µM, active compounds read high.
The target in test [4] is Neuropeptide Y receptor type 2 (Homo sapiens) (UniProt P49146). Description: human Y2 receptor positive modulation or activation – cell-based, confirmation (AID 1539; in the data active = activation above about 33%). Particulars: cell-based NPY-Y2 potentiator/agonist assay; at 3.6 µM; active compounds read high.
Test [5] has as its target Neuropeptide Y receptor type 1 (Homo sapiens) (UniProt P25929). Kind of test: human Y1 receptor positive modulation or activation – cell-based, fluorescence, counter-screen for NPY-Y2 potentiator project (AID 1651; in the data active = activation above about 45%;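 note: cells stimulated with submaximal NPY then isoproterenol with phosphodiesterase inhibitor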). Particulars: Y1 HEK293-CNG cells, membrane potential fluorescence; at 3.6 µM; active compounds read high.
The target is the same in test [6]. Description: human Y1 receptor agonism, CNGC membrane potential – cell-based, fluorescence, selectivity assay for NPY-Y2 potentiator project (AID 1702;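 active = activation above the mean of DMSO-only control wells plus 3 SD, cut at about 18% in these data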;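 note: cells stimulated with 1 µM isoproterenol plus the PDE inhibitor Ro 20-1724; 0% = isoproterenol with DMSO and no NPY and 100% = 40 nM NPY; Y1 agonists lower the membrane potential dye signal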). Particulars: HEK293 Y1-CNGC, at 3.6 µM, active compounds read high.
A short description of test [7]: blockers of isoproterenol-driven CNG channel signal – cell-based, HEK293-CNG parental, membrane potential fluorescence, counter-screen for NPY-Y2 potentiator project (AID 1703;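 active = inhibition above the control-well mean plus 3 SD of those wells, cut at about 22% in these data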;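 note: 0% = DMSO with isoproterenol and 100% = DMSO without isoproterenol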). Particulars: isoproterenol cAMP, at 3.6 µM, active compounds read high.
For test [8], the target named is Neuropeptide Y receptor type 2 (Homo sapiens) (UniProt P49146). Description: agonism at human Y2 receptor without NPY – cell-based, fluorescence, counter-screen for NPY-Y2 potentiator project (AID 1710;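 active = activation above the mean of solvent-only control wells plus 3 SD, cut at about 10% in these data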;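 note: cells stimulated by isoproterenol with no NPY added so direct agonism is tested; 0% = DMSO with isoproterenol alone and 100% = NPY at EC100 plus isoproterenol; agonism lowers probe fluorescence through less cAMP and CNG channel opening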). Particulars: HEK293 Y2/CNGC cells, membrane potential fluorescence, agonist mode; at 3.6 µM; active compounds read high.
For test [9], the system named is DAF-12 nuclear receptor (Heterodera glycines), GAL4-LBD fusion. Description: hgDAF-12 GAL4 fusion reporter activation, retest – cell-based, luminescence, HEK293, GAL4-LBD fusion, confirmation (AID 743050;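 active = mean activation over triplicate wells above the hit cutoff derived from the earlier primary screen, cut at about 11% in these data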;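 note: 0% = DMSO low control and 100% = 2 mM sodium butyrate high control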). Particulars: HEK293 GAL4-hgDAF12 luciferase reporter, agonist mode; at 6.8 µM; active compounds read high; percent of butyrate response.
For test [10], the target named is Oxysterols receptor LXR-beta (Homo sapiens) (UniProt P55055). Kind of test: nonspecific reporter activation via LXR – cell-based, luminescence, HEK293, H. glycines campaign, counter-screen for hgDAF-12 agonist project, confirmation (AID 743051;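 active = mean activation of the triplicate above a set limit carried over from the primary screen, none filed active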). Particulars: HEK293 Gal4-LXR luciferase reporter, 24 h; at 6.8 µM; active compounds read high.
The target of test [11] is Platelet-activating factor acetylhydrolase (Homo sapiens) (UniProt Q13093). Kind of test: inhibition of plasma PAF acetylhydrolase – biochemical, fluorescence polarization, human, confirmation (AID 463230;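 active = mean inhibition of the triplicate above the hit cutoff set for the earlier primary screen, cut at about 25% in these data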;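 note: 0% = enzyme with DMSO and 100% = wells lacking pPAFAH enzyme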). Particulars: recombinant pPAFAH, FP-Rh probe fluorescence polarization; at 3.39 µM; active compounds read high.
A short description of test [12]: reduced OD of T4-infected AddAB+ E. coli – absorbance, E. coli V3065, T4 phage, triplicate, AddAB inhibitor project, confirmation (AID 488942;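 active = mean inhibition above a set limit taken from the earlier primary screen, cut at about 13% in these data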;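 note: higher means less bacterial growth since AddAB block lets phage replicate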). Particulars: E. coli V3065 expressing H. pylori AddAB, at 11.9 µM, active compounds read high, T4 phage with gene 2 nonsense mutations.
Test [13] can be described thus: reduced OD of phage-infected RecBCD+ V66 E. coli – absorbance, mutant T4 phage, counter-screen for AddAB inhibitor project (AID 488955;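 active = mean inhibition above the mean of solvent-only control wells plus 3 SD, cut at about 4% in these data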;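 note: optical density read after an 18 h incubation at 37 °C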). Particulars: OD growth, at 11.9 µM, active compounds read high.
Test [14] can be described thus: bacterial growth inhibitors – absorbance, counter-screen for AddAB inhibitor project, confirmation (AID 488956; in the data active = inhibition above about 25%). Particulars: bacterial viability, absorbance (AddAB counterscreen); at 11.9 µM; active compounds read high.
Test [15] concerns the target Nuclear receptor coactivator 3 (Homo sapiens) (UniProt Q9Y6Q9). Kind of test: NCOA3 GAL4-fusion reporter inhibition – cell-based, luminescence, quadruplicate, confirmation (AID 588792;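 active = mean inhibition over 43.08%, the solvent-only control mean plus 3 SD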;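 note: 0% = DMSO treated cells and 100% = gossypol at 36 µM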). Particulars: HEK293 GAL4-SRC3 luciferase reporter, at 3.6 µM, active compounds read high.
Test [16] deals with transactivating tegument protein VP16 (Human herpesvirus 1), Gal4-VP16 luciferase reporter. Kind of test: repression of VP16-driven luciferase reporter – cell-based, luminescence, high throughput, counter-screen for SRC3 inhibitor project (AID 588794; in the data active = inhibition above about 30%). Particulars: mammalian cells, at 3.6 µM, active compounds read high.
For test [17], the target named is Nuclear receptor coactivator 1 (Homo sapiens) (UniProt Q15788). Description: NCOA1 GAL4-fusion reporter inhibition – cell-based, luminescence, quadruplicate, confirmation (AID 588820;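 active = mean inhibition above 46.68%, the untreated control wells mean plus 3 SD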;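 note: 0% = DMSO wells and 100% = gossypol 36 µM treated wells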). Particulars: HEK293 GAL4-SRC1 luciferase reporter, at 3.6 µM, active compounds read high.
Test [18] is described as follows: repression of VP16-driven luciferase reporter – cell-based, luminescence, high throughput, counter-screen for SRC1 inhibitor project (AID 588824; in the data active = inhibition above about 25%). Particulars: cell-based VP16 transactivation luciferase luminescence; at 3.6 µM; active compounds read high.
The target of test [19] is Photoreceptor-specific nuclear receptor (Homo sapiens) (UniProt Q9Y5X4). Kind of test: retest of NR2E3-NCOR disrupting agonists – cell-based, luminescence, CHO-S two-hybrid, confirmation (AID 624378;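 active = average inhibition above a cutoff equal to the mean inhibition of all tested compounds plus one SD, cut at about 70% in these data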;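 note: 0% = DMSO in NR2E3 cells and 100% = DMSO in cells lacking NR2E3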). Particulars: CHO-S mammalian two-hybrid NR2E3-NCOR, luciferase luminescence; at 3.98 µM; active compounds read high.
Test [20] is described as follows: nonselective effects on VP16 transactivation – cell-based, luminescence, CHO-S, high throughput, counter-screen for NR2E3 agonist project, confirmation (AID 624379;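 active = mean inhibition above a cutoff equal to the average over all tested compounds plus one standard deviation, cut at about 70% in these data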;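 note: 0% = DMSO with VP16-transfected cells and 100% = DMSO with cells lacking VP16; higher means less reporter light so more repression of VP16 activity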). Particulars: CHO-S GAL4-VP16 luciferase reporter, at 3.98 µM, active compounds read high.
Test [21] can be described thus: StAR promoter reporter inhibitors, counter-screen for LRH-1 inverse agonist project, cell-based, luminescence, high throughput (AID 651611; in the data active = inhibition above about 28%). Particulars: StAR promoter luciferase reporter counterscreen, at 3.6 µM, active compounds read high.
The target of test [22] is Nuclear receptor subfamily 5 group A member 2 (Homo sapiens) (UniProt O00482). Kind of test: NR5A2 activity suppression in reporter cells – cell-based, luminescence, confirmation (AID 651613; in the data active = inhibition above about 42%;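 note: HEK293T cells co-transfected with LRH-1 and StAR promoter luciferase reporter; 0% = vehicle wells and 100% = parental cells lacking receptor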). Particulars: cell-based LRH-1 luciferase reporter, inverse agonism; at 3.6 µM; active compounds read high.
The target of test [23] is Steroidogenic factor 1 (Homo sapiens) (UniProt Q13285). Kind of test: inverse agonism at SF1 nuclear receptor – cell-based, luminescence, high throughput, counter-screen for LRH-1 inverse agonist project (AID 651614; in the data active = inhibition above about 44%;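 note: cells cotransfected with StAR promoter reporter and SF1 expression vector; 0% = vehicle on cells with receptor and 100% = vehicle on cells lacking receptor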). Particulars: cell-based SF1 luciferase reporter, at 3.6 µM, active compounds read high.
Test [24] in a line: compounds suppressing VP16-driven luciferase signal – cell-based, luminescence, high throughput, counter-screen for LRH-1 inverse agonist project (AID 651615; in the data active = inhibition above about 33%). Particulars: Gal4-VP16 luciferase reporter cells, at 3.6 µM, active compounds read high.
A short description of test [25]: VP16-driven transactivation reporter suppression – cell-based, luminescence, HEK293, counter-screen for COUP-TFII antagonist project (AID 687007; in the data active = inhibition above about 13%). Particulars: HEK293 Gal4-VP16 luciferase reporter, at 8.5 µM, active compounds read high.
In test [26] the target is COUP transcription factor 2 (Homo sapiens) (UniProt P24468). Description: retest of COUP-TFII reporter suppressors – cell-based, luciferase reporter, HEK293, triplicate, confirmation (AID 687008;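 active = mean inhibition over three repeats above a set limit taken from the earlier primary screen, cut at about 38% in these data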;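 note: 100% = cells given the luciferase reporter alone without the COUP-TF2 vector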). Particulars: HEK293 NGFI-A luciferase reporter, luminescence; at 8.5 µM; active compounds read high.
Test [27] in a line: potentiators of IFN-gamma STAT1 reporter activity – cell-based, HTS, luciferase reporter, confirmation (AID 1262;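 active = activation above a set limit carried over from the earlier primary STAT1 screen, cut at about 140% in these data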;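 note: simple ratio to median IFN-gamma plus DMSO wells so 0% means no light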). Particulars: NIH 3T3 STAT1-luciferase reporter, IFN-gamma potentiation, luminescence; at 5.7 µM; active compounds read high; 100% = IFN-gamma EC80 alone, no compound.
The nature of test [28]: enhancement of NF-kB transcriptional signalling – cell-based, HEK293T, luciferase luminescence, TNF-alpha, counter-screen for STAT1 activator project (AID 1306;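 active = activation above the mean of solvent-only control wells plus 3 SD, set per campaign, cut at about 130% in these data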;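 note: TNF-alpha given at a submaximal dose yielding about 80% of full reporter signal; values are well signal over median control so 100% means no change and 0% no light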). Particulars: HEK293T NF-kB luciferase reporter, TNF-alpha stimulated, at 5.7 µM, active compounds read high, 100% = TNF-alpha with vehicle only.
Test [29] has as its target Signal transducer and activator of transcription 3 (Homo sapiens) (UniProt P40763). Kind of test: enhancers of IL-6 STAT3 transcription – U3A cells, luciferase, luminescence, counter-screen for STAT1 activator project, confirmation (AID 1316;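 active = activation above the solvent-only control well mean plus 3 SD, set per plate batch, cut at about 110% in these data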;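 note: 0% = no luminescence and 100% = median IL-6 plus DMSO wells; higher means more STAT3 reporter activation so hits are non-selective activators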). Particulars: U3A cells STAT3-luciferase reporter, IL-6, luminescence; at 5.7 µM; active compounds read high; 100 = IL-6 alone, no compound effect; cells lack STAT1.

For test [30], the target named is Serine protease HTRA1 (Homo sapiens) (UniProt Q92743). Kind of test: confirming inhibition of human HTRA1 – biochemical, fluorescence polarization, confirmation (AID 540248;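 active = mean inhibition over three repeats above a set limit taken from the earlier primary screen, cut at about 37% in these data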;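 note: 0% = HTRA1 with DMSO and 100% = wells lacking HTRA1; inhibitors block probe binding so polarization drops and inhibition rises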). Particulars: recombinant HTRA1, FP-rhodamine activity-based probe, at 5.96 µM, active compounds read high. A general note: In fluorescence polarisation assays a small probe gives low polarisation when free and higher when bound to something large.

Chain of Oxysterols receptor LXR-beta (Homo sapiens) (P55055 whole entry, looked up, the tested form may be a part): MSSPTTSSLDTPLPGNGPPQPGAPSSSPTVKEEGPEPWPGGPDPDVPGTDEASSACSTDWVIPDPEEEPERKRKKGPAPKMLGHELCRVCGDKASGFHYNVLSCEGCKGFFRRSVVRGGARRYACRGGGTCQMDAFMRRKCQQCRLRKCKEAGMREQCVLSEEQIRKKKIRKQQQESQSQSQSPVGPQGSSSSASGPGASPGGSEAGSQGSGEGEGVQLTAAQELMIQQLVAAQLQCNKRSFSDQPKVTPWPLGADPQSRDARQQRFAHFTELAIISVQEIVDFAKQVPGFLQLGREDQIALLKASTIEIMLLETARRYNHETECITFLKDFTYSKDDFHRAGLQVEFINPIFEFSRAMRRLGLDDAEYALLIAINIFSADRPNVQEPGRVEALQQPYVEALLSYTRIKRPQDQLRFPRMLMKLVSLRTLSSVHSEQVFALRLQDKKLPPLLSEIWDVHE
Chain of Neuropeptide Y receptor type 2 (Homo sapiens) (P49146 whole entry, looked up, the tested form may be a part): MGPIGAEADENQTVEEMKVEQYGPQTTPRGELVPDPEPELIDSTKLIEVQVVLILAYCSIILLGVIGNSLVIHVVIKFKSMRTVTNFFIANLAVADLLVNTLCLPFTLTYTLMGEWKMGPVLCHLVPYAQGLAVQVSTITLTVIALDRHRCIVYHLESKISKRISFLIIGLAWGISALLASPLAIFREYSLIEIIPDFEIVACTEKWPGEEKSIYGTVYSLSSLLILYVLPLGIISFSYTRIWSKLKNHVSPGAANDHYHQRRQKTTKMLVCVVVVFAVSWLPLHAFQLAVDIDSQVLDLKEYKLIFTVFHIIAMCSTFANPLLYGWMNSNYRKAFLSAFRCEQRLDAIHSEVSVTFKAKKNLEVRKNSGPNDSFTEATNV
Chain of Neuropeptide Y receptor type 1 (Homo sapiens) (P25929 whole entry, looked up): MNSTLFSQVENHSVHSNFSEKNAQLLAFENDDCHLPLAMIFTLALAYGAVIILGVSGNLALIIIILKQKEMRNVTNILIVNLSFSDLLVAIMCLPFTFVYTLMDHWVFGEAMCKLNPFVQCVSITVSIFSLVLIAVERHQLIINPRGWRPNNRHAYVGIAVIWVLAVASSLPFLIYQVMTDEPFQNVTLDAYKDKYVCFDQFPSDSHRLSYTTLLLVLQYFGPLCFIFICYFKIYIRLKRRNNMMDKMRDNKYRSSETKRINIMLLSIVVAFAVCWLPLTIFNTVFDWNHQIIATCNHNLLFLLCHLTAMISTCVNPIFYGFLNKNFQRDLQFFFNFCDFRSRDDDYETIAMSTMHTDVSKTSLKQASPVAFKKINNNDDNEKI
Chain of Nuclear receptor subfamily 5 group A member 2 (Homo sapiens) (O00482 whole entry, looked up): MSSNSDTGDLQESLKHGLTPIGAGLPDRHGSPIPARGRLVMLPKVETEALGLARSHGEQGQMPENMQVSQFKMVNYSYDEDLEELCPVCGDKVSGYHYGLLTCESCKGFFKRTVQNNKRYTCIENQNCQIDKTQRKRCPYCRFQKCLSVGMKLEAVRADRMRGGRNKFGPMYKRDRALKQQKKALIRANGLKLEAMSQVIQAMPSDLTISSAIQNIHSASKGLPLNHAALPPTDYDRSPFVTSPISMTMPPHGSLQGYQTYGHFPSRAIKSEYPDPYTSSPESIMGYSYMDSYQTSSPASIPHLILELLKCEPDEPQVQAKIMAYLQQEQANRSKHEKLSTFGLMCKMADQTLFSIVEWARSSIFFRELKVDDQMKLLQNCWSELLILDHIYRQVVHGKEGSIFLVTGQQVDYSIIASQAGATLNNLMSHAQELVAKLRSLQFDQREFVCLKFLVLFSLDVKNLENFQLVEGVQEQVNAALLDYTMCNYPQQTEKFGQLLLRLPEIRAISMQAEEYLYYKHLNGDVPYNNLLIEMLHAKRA
Chain of COUP transcription factor 2 (Homo sapiens) (P24468 whole entry, looked up): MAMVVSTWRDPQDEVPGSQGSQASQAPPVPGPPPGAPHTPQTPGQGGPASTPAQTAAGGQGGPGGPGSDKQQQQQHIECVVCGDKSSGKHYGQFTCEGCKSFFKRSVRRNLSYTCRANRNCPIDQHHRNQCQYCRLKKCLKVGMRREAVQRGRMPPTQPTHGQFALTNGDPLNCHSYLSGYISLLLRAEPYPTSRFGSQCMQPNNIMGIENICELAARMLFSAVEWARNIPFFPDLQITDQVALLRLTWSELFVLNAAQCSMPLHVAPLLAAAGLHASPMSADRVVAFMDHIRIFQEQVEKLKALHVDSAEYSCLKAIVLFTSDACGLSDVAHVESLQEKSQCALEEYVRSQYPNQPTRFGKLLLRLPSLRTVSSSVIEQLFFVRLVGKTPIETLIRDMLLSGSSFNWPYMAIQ
Chain of Photoreceptor-specific nuclear receptor (Homo sapiens) (Q9Y5X4 whole entry, looked up): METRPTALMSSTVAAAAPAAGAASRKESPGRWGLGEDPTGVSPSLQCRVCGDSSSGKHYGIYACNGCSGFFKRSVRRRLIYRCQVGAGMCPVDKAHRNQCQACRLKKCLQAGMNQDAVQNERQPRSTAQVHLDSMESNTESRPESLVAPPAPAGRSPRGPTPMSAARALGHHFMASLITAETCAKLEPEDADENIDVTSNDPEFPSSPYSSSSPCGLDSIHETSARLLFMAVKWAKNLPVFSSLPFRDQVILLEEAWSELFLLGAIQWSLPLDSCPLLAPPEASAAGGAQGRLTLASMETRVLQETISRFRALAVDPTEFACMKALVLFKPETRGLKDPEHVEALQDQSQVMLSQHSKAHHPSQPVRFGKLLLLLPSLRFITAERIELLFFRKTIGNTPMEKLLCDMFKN
Chain of Platelet-activating factor acetylhydrolase (Homo sapiens) (Q13093 whole entry, looked up): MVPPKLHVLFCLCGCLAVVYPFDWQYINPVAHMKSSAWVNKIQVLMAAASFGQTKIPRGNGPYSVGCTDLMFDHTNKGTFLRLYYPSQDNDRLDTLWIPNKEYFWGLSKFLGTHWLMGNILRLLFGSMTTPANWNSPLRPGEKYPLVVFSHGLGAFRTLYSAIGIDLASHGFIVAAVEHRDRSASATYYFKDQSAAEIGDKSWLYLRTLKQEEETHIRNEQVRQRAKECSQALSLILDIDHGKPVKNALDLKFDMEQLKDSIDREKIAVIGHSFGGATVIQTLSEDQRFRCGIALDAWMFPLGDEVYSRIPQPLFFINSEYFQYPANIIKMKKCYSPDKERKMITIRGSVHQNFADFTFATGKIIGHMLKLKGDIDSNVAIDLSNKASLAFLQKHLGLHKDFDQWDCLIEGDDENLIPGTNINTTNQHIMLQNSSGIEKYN
Chain of Nuclear receptor coactivator 1 (Homo sapiens) (Q15788 whole entry, looked up, the tested form may be a part): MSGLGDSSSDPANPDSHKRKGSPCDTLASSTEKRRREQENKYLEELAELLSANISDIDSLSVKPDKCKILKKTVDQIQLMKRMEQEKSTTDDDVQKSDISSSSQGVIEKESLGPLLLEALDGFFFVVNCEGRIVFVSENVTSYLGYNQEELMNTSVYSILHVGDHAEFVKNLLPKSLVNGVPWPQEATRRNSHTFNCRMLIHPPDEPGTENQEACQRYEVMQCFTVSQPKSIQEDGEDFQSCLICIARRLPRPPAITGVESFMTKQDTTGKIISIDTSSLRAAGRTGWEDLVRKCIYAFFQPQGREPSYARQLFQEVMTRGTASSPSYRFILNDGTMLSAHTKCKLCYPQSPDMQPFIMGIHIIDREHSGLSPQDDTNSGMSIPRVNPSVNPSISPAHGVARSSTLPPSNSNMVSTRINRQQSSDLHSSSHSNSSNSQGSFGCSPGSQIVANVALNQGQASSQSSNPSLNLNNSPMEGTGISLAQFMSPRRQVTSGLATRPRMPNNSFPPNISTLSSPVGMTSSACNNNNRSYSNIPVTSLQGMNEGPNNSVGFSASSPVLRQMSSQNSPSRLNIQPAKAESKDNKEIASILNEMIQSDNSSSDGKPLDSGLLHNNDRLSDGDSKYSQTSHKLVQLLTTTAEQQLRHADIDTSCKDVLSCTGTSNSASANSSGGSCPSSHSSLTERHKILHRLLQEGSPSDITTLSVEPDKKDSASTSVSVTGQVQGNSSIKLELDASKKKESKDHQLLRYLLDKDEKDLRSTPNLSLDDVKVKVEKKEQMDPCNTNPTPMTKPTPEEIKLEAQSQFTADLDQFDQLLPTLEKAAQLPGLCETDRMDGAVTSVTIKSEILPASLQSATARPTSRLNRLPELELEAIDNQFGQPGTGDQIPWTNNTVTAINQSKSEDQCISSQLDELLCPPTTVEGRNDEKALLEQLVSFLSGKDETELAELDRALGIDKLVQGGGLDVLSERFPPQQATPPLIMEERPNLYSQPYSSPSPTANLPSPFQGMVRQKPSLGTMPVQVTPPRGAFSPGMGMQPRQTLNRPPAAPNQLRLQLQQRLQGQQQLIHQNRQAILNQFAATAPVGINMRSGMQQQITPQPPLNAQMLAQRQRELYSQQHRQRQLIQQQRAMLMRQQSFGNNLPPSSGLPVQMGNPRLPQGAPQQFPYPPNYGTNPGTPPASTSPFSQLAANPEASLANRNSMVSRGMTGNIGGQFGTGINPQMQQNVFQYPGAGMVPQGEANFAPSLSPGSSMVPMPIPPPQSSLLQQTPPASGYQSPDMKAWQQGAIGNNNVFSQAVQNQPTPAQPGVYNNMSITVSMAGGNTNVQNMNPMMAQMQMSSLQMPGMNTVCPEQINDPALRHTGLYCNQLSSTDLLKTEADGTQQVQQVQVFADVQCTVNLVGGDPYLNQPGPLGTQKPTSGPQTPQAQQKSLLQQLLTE
Chain of Steroidogenic factor 1 (Homo sapiens) (Q13285 whole entry, looked up, the tested form may be a part): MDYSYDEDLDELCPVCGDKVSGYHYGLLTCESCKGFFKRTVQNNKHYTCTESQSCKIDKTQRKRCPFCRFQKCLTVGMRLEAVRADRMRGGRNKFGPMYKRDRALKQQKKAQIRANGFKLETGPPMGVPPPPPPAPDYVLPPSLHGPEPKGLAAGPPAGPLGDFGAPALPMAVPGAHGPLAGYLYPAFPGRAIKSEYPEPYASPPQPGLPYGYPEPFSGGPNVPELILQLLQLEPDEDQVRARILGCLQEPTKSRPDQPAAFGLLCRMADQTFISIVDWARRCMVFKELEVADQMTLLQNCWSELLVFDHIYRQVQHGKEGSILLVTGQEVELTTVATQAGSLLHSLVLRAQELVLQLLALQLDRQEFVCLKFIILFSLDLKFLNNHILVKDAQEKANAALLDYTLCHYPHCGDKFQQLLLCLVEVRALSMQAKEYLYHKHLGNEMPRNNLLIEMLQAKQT

`Cn1c(SCC(=O)N2CCCc3ccccc32)nc2ccccc2c1=O`: the inhibition in test [1] was 49.3% (active); in test [2], 13.7% (active); in test [3], 22.5% (active).

`CCSc1nnc(NC(=O)c2ccc(C)cc2)s1`: the inhibition in test [1] is 21.2%; in test [2], -24.2%; in test [3], -63%; in test [7] it was -0.46%. For the same compound, the activation is -4.89% in [4]; -0.65% in [5]; -1.02% in test [6]; -10.9% in test [8]; 17.3% (active) in test [9]; 0.93% in test [10].

On to `Cc1ccc2nc(-c3ccc(NC(=O)c4cccnc4)cc3)oc2c1`, for which the inhibition in [1] is 31.7%; in test [2], -25.2%; in [3] it was -38.3%.

With `CCN1/C(=C\c2ccc3ccccc3[n+]2CC)Sc2cc(C)ccc21`, the inhibition is 86.2% (active) in test [1]; 33.4% (active) in test [2]; 19% (active) in [3]; 2.61% in test [11]; 34.1% (active) in test [12]; 5.58% (active) in test [13]. Moreover, the inhibition is 16.1% in test [14]; 35.8% in test [15]; 70.5% (active) in [16]; 32.7% in test [17]; 67.9% (active) in test [18]; 98.3% (active) in test [19]. Also, the inhibition was 87.5% (active) in test [20]; 59.5% (active) in [21]; 107% (active) in [22]; 86.4% (active) in [23]; 83.4% (active) in test [24]; 10.8% in test [25]. In [26], the inhibition was 66.5% (active).

Regarding `OCCn1c(-c2ccccc2)csc1=Nc1ccccc1`, the results for the inhibition in test [1], in test [2] and in [3] were 14%, -12% and -20.1%, respectively.

`NC(=O)Cc1ccc2sc(-c3ccccc3)nc2c1`: the results for the activation (% of control) in [27], in test [28] and in test [29] were 203% (active), 126% and 108%, respectively. Moreover, the activation in test [9] is 17.4% (active); in [10] it was 0.66%.

For the compound `c1ccc(-c2noc(-c3cccs3)n2)nc1`, the inhibition was 27.6% in [1], -12.9% in test [2] and -54.9% in [3].

On to `Cc1ccc(Nc2ccccc2N)cc1`, for which the inhibition was 24.3% in test [1], 22.9% (active) in test [2], 6.8% in test [3] and 53.1% (active) in test [30].

Turning to `COc1cc(/C=N/O)ccc1OCc1ccc([N+](=O)[O-])cc1`, the activation (% of control) was 234% (active) in [27], 131% in [28] and 123% (active) in test [29]. For the same compound, the activation in test [9] was 15.5% (active); in [10] it was 0.71%.

For the compound `O=C(Nc1ccc(NC(=O)c2cccs2)cn1)c1ccco1`, the inhibition in test [1] was 20.3%; in test [2], -29.5%; in test [3] it was -92.3%.

A word on the inhibition: it is the drop in the measured response relative to a control, in per cent.
